In PubChem BioAssay (NCI):
The panel holds about 83,000 compounds, 20% with a hit somewhere; the sample as a whole holds those more often.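 Results are percent growth after 48 hours of single-concentration exposure. 100 means growth as in untreated cells, lower positive values show inhibition; negative values down to -100 show cell death.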 Values without a mark were called inactive. The source made the active and inactive calls. How the source made its calls: active means growth percent below 10; inactive means the rest.

Key:
Test in all cases: NCI-60 one-dose screen, 48 h (100 = growth as untreated, 0 = no growth, -100 = all killed)
Details in all cases: 10 µM
K-562 leukemia = system: K-562 leukemia
MALME-3M melanoma = system: MALME-3M melanoma
MDA-MB-231 breast = system: MDA-MB-231 breast
RXF 393 renal = system: RXF 393 renal
SF-268 CNS = system: SF-268 CNS
SF-295 CNS = system: SF-295 CNS
SF-539 CNS = system: SF-539 CNS
UACC-257 melanoma = system: UACC-257 melanoma
M14 melanoma = system: M14 melanoma
HT29 colon = system: HT29 colon
SNB-75 CNS = system: SNB-75 CNS
SNB-19 CNS = system: SNB-19 CNS
U251 CNS = system: U251 CNS
PC-3 prostate = system: PC-3 prostate
SK-MEL-5 melanoma = system: SK-MEL-5 melanoma
UACC-62 melanoma = system: UACC-62 melanoma
LOX IMVI melanoma = system: LOX IMVI melanoma
SK-MEL-28 melanoma = system: SK-MEL-28 melanoma
SK-MEL-2 melanoma = system: SK-MEL-2 melanoma
HCT-15 colon = system: HCT-15 colon

## CN(C)c1ccc(Cc2ccc(N(C)C)cc2Cl)c(Cl)c1
K-562 leukemia
  growth: 90.2%
MALME-3M melanoma
  growth: 91.9%
MDA-MB-231 breast
  growth: 109%
RXF 393 renal
  growth: 93.2%
SF-268 CNS
  growth: 103%
SF-295 CNS
  growth: 116%
SF-539 CNS
  growth: 108%
UACC-257 melanoma
  growth: 110%
M14 melanoma
  growth: 107%
HT29 colon
  growth: 102%
SNB-75 CNS
  growth: 77.7%
SNB-19 CNS
  growth: 102%
U251 CNS
  growth: 110%
PC-3 prostate
  growth: 86.8%
SK-MEL-5 melanoma
  growth: 91.9%
UACC-62 melanoma
  growth: 88.6%
LOX IMVI melanoma
  growth: 96%
SK-MEL-28 melanoma
  growth: 105%
SK-MEL-2 melanoma
  growth: 113%

## COc1ccc(-c2nc(-c3nc4ccc(OC)cc4[nH]3)cc3c2[nH]c2ccccc23)cc1
K-562 leukemia
  growth: 16.2%
MALME-3M melanoma
  growth: 58.6%
MDA-MB-231 breast
  growth: 59.5%
RXF 393 renal
  growth: 43%
SF-268 CNS
  growth: 48.8%
SF-295 CNS
  growth: -13.1% (active)
SF-539 CNS
  growth: 51.6%
UACC-257 melanoma
  growth: 70.5%
M14 melanoma
  growth: 34.7%
HT29 colon
  growth: 17.4%
SNB-75 CNS
  growth: 67.3%
SNB-19 CNS
  growth: 37.5%
U251 CNS
  growth: 14.3%
PC-3 prostate
  growth: 25.8%
SK-MEL-5 melanoma
  growth: 49.9%
UACC-62 melanoma
  growth: 50%
LOX IMVI melanoma
  growth: 27.2%
SK-MEL-28 melanoma
  growth: 47.7%
SK-MEL-2 melanoma
  growth: 11.2%

## O=[P@@]1(c2ccccc2)O[C@H](COCc2ccccc2)[C@@H](OCc2ccccc2)[C@H](OCc2ccccc2)[C@H]1O
K-562 leukemia
  growth: 93.9%
MALME-3M melanoma
  growth: 109%
MDA-MB-231 breast
  growth: 73.2%
RXF 393 renal
  growth: 50%
SF-268 CNS
  growth: 43.6%
SF-295 CNS
  growth: -24.9% (active)
SF-539 CNS
  growth: 58.1%
UACC-257 melanoma
  growth: 88.4%
M14 melanoma
  growth: 102%
HT29 colon
  growth: 90.8%
SNB-75 CNS
  growth: -12.1% (active)
SNB-19 CNS
  growth: 55.3%
U251 CNS
  growth: 39.4%
PC-3 prostate
  growth: 78.7%
SK-MEL-5 melanoma
  growth: 73%
UACC-62 melanoma
  growth: 50.8%
LOX IMVI melanoma
  growth: 95.7%
SK-MEL-28 melanoma
  growth: 97%
SK-MEL-2 melanoma
  growth: 67.2%

## COc1cc(Nc2ccnc(NCCNc3ccnc4cc(Cl)ccc34)n2)cc(OC)c1
K-562 leukemia
  growth: 2.17% (active)
MALME-3M melanoma
  growth: -68.3% (active)
MDA-MB-231 breast
  growth: 27.1%
RXF 393 renal
  growth: 46.2%
SF-268 CNS
  growth: 50.5%
SF-295 CNS
  growth: 39.9%
SF-539 CNS
  growth: -65.9% (active)
M14 melanoma
  growth: -79.9% (active)
HCT-15 colon
  growth: 28.8%
HT29 colon
  growth: 1.76% (active)
SNB-75 CNS
  growth: 68.7%
SNB-19 CNS
  growth: 64.2%
U251 CNS
  growth: 9.32% (active)
PC-3 prostate
  growth: 46.5%
SK-MEL-5 melanoma
  growth: -92.8% (active)
UACC-62 melanoma
  growth: 51.1%
LOX IMVI melanoma
  growth: -37.2% (active)
SK-MEL-28 melanoma
  growth: -94.9% (active)

## COc1cc(NC(=O)c2sc3nc4c(cc3c2N)C(O)CCC4)cc(OC)c1 (stereo not given)
K-562 leukemia
  growth: 27.9%
MALME-3M melanoma
  growth: 77.6%
MDA-MB-231 breast
  growth: 88.9%
RXF 393 renal
  growth: 90.4%
SF-268 CNS
  growth: 103%
SF-295 CNS
  growth: 87.5%
SF-539 CNS
  growth: 87.7%
UACC-257 melanoma
  growth: 89.2%
M14 melanoma
  growth: 75.4%
SNB-75 CNS
  growth: 82.1%
SNB-19 CNS
  growth: 93.6%
U251 CNS
  growth: 78.6%
PC-3 prostate
  growth: 99.5%
SK-MEL-5 melanoma
  growth: 88.4%
UACC-62 melanoma
  growth: 73%
LOX IMVI melanoma
  growth: 93.3%
SK-MEL-28 melanoma
  growth: 85.1%
SK-MEL-2 melanoma
  growth: 61.6%

## CC[C@H](C)C(=O)O[C@H]1CCC=C2C=C[C@H](C)C(CCC3C[C@@H](O)CC(=O)O3)[C@H]21 (stereo not given in full)
K-562 leukemia
  growth: 71.5%
MALME-3M melanoma
  growth: 89.1%
MDA-MB-231 breast
  growth: 2.32% (active)
RXF 393 renal
  growth: 70.2%
SF-268 CNS
  growth: 33.8%
SF-295 CNS
  growth: 8.14% (active)
SF-539 CNS
  growth: 85.8%
UACC-257 melanoma
  growth: 75.2%
M14 melanoma
  growth: 61.7%
HCT-15 colon
  growth: 55.8%
SNB-75 CNS
  growth: 32.2%
SNB-19 CNS
  growth: 56.2%
U251 CNS
  growth: 16.8%
PC-3 prostate
  growth: 31.1%
SK-MEL-5 melanoma
  growth: 60%
UACC-62 melanoma
  growth: 29.6%
LOX IMVI melanoma
  growth: 11.6%
SK-MEL-28 melanoma
  growth: 78.4%
SK-MEL-2 melanoma
  growth: 19.5%

## O=C(Nc1cccc(-n2cc(-c3ccncc3)c(-c3ccc(O)c(Cl)c3)n2)c1)c1ccc(N2CCOCC2)c(C(F)(F)F)c1
K-562 leukemia
  growth: 3.17% (active)
MALME-3M melanoma
  growth: 21.3%
MDA-MB-231 breast
  growth: -30.5% (active)
RXF 393 renal
  growth: -8.59% (active)
SF-268 CNS
  growth: 63.2%
SF-295 CNS
  growth: -39.7% (active)
SF-539 CNS
  growth: -28% (active)
UACC-257 melanoma
  growth: 60.1%
M14 melanoma
  growth: 36.8%
HCT-15 colon
  growth: 16.6%
SNB-75 CNS
  growth: 33.5%
SNB-19 CNS
  growth: 67.9%
PC-3 prostate
  growth: 24.4%
SK-MEL-5 melanoma
  growth: 40.9%
UACC-62 melanoma
  growth: 43.3%
LOX IMVI melanoma
  growth: 21.1%
SK-MEL-28 melanoma
  growth: 49.7%

## O=[N+]([O-])c1ccc(N/N=C/c2cccc3ccccc23)nc1
K-562 leukemia
  growth: 85.4%
MALME-3M melanoma
  growth: 168%
MDA-MB-231 breast
  growth: 101%
RXF 393 renal
  growth: 112%
SF-268 CNS
  growth: 121%
SF-295 CNS
  growth: 126%
SF-539 CNS
  growth: 102%
UACC-257 melanoma
  growth: 102%
M14 melanoma
  growth: 104%
HT29 colon
  growth: 97.1%
SNB-75 CNS
  growth: 93.2%
SNB-19 CNS
  growth: 99.2%
U251 CNS
  growth: 93%
PC-3 prostate
  growth: 90.7%
SK-MEL-5 melanoma
  growth: 100%
UACC-62 melanoma
  growth: 91.4%
LOX IMVI melanoma
  growth: 97.1%
SK-MEL-28 melanoma
  growth: 111%
SK-MEL-2 melanoma
  growth: 103%

## O=C(Nc1cccc(-n2cc(-c3ccncc3)c(-c3ccc(O)c(Cl)c3)n2)c1)c1ccc(Cl)c(Cl)c1
K-562 leukemia
  growth: 30.1%
MALME-3M melanoma
  growth: 29.5%
MDA-MB-231 breast
  growth: -19.9% (active)
RXF 393 renal
  growth: 16%
SF-268 CNS
  growth: 74.1%
SF-295 CNS
  growth: 13.9%
SF-539 CNS
  growth: 35.8%
UACC-257 melanoma
  growth: 10.8%
M14 melanoma
  growth: 29.2%
HT29 colon
  growth: 69.8%
SNB-75 CNS
  growth: 38.5%
U251 CNS
  growth: 11%
PC-3 prostate
  growth: 37.9%
SK-MEL-5 melanoma
  growth: 48.1%
UACC-62 melanoma
  growth: 51.1%
LOX IMVI melanoma
  growth: 53%
SK-MEL-28 melanoma
  growth: 47.6%
